Compound activity deposited in PubChem by National Center for Advancing Translational Sciences (NCATS).
TDP1 cell noCPT: qHTS for Inhibitors of human tyrosyl-DNA phosphodiesterase 1 (TDP1): qHTS in cells in absence of CPT | Potency, µM (top dose mostly 46.2 µM), for the others: at the top dose activity change, negative = growth inhibition, most hits filed as inhibitors | 420,000 compounds, 15% hits | DT40 Tdp1-/- hTDP1 cells, no CPT, ATP luminescence, 48 h; note: potency is the fitted concentration of half-maximal effect; nearly all actives have a fitted effect of over 55% in size
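Chicken DT40 Tdp1-/- cells stably complemented with human TDP1 were seeded at 400 cells/well with DMSO in place of 20 nM camptothecin. After compound pinning, cells grew at least 48 hr at 37 °C; viability read by CellTiter-Glo luminescence.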
HT1080NT lethal: kills 2HG-producing HT-1080-NT fibrosarcoma cells; HT-1080-NT fibrosarcoma viability, CellTiter-Glo ATP luminescence, 48 h; AID 686970; 360,000 compounds, 1.6% hits; Potency, µM (top dose mostly 46.1 µM), for inactives: top-dose activity, negative = less viability, actives largely listed as cytotoxic;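 note: NT is the 2HG producing partner of a matched IDH1 knockdown line; potency is the fitted concentration of half-maximal effect; 0% = DMSO-treated cells and -100% = media-only wells without cells; nearly all actives have a fitted effect of over 55% in size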
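HT-1080-NT; 750 cells/well; 5% FBS RPMI; 48 h compound, 37 degrees C; CellTiter-Glo luminescence; curve fitting and curve-class assignment.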
HT1080 IDH1KD tx: HT-1080 IDH1 knockdown cell toxicity (counter line) | HT-1080 IDH1 knockdown viability, ATP luminescence, 48 h | Potency, µM (top dose mostly 46.1 µM), inactives show at the highest dose activity, negative = toxicity, hits mostly cytotoxic | 360,000 compounds, 2% hits | AID 686971;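 note: potency is the fitted concentration of half-maximal effect; 0% = DMSO wells and -100% = cell-free medium wells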
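Using the IDH1-knockdown HT-1080 line run in the same batch and compound series as the NT line, viability after 48 h at 37 °C was determined by CellTiter-Glo luminescence and expressed as % activity.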
ELG1 repair inh: ELG1-dependent DNA repair inhibition. HEK293T ELG1-luciferase reporter, luminescence, 16 h; DNA damage induced by 5-fluorouridine. Potency, µM (series often up to 46.1 µM), inactives show at the top dose activity change, negative = inhibition, hits mostly inhibitors. 330,000 compounds, 2.3% hits. AID 504467; note: potency is the fitted concentration of half-maximal effect; nearly all actives have a fitted effect of over 55% in size
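HEK293T cells expressing luciferase-tagged ELG1 (2,000/well) received 5-Fluorouridine plus compound or DMSO for 16 hr at 37 °C. Luciferase was read by ONE-Glo luminescence after 30 min at room temperature.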
IL1B secr inh: inhibitors of inflammasome signaling (IL-1 beta secretion). activity change, % at 57.5 µM. THP-1 LPS/ATP IL-1B secretion, AlphaLISA, 16 h; active compounds read low. 360,000 compounds, 4.7% hits. AID 743279; in the data active = activity change below about -50%; inconclusive = mostly about -30% to -49%
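Secreted IL-1B measured by AlphaLISA bead assay after 16 h compound exposure of THP-1 cells; compounds (final up to 57.5 uM) added 1 h before LPS (250 ng/mL) and ATP (1.25 mM) stimulation; lower signal means less secretion.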
TDP1 cell CPT: growth inhibition of DT40 Tdp1-/-;hTDP1 cells with camptothecin (screen for TDP1 inhibitors); chicken DT40 Tdp1-/-;hTDP1 cells + 20 nM CPT, ATP luminescence, 48 h; Potency, µM (series often up to 46.2 µM), inactives show at the highest dose activity change, negative = growth inhibition, usual class: inhibitors; 420,000 compounds, 12% hits; AID 686979; note: potency is the fitted concentration of half-maximal effect; nearly all actives have a fitted effect of over 55% in size
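Chicken DT40 Tdp1-/- cells stably complemented with human TDP1 were seeded at 400 cells/well in medium containing 20 nM camptothecin, exposed to pin-transferred compounds, and grown at 37 °C for at least 48 hr. Viability was read as ATP luminescence.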
Active calls of the source: *; ? = inconclusive; . = no result given. An excerpt weighted towards active compounds, which were near 19% of everything screened. Unless noted, calls come from the whole dose curve; as a rule, active = well fitted curve in the direction sought with a large enough effect; inconclusive = small, poorly fitted or top-dose-only effect, or another doubt; inactive = no such curve, though single readings can be large; an effect the other way counts as inactive or inconclusive. Unless noted, % is set by controls: 0 for no effect and ±100 for the full control effect.

SMILES	TDP1 cell noCPT	HT1080NT lethal	HT1080 IDH1KD tx	ELG1 repair inh	IL1B secr inh	TDP1 cell CPT
O=C(/C=C/NNC(=O)c1ccc(Cl)cc1)c1ccccc1	?	?	?	1%	42	?
O=C(NNc1c2ccccc2nc2ccccc12)c1ccc(O)cc1O	16µM*	?	?	-21%	-51*	?
O=C(COc1ccc(F)cc1)NCCc1nc2ccccc2[nH]1	-17%	.	.	.	.	0%
O=C(CSc1nc2c(cnn2-c2ccc(F)cc2)c(=O)[nH]1)Nc1ccccc1C(F)(F)F	-23%	.	.	.	.	-25%
Cn1c(SCc2nc3ccccc3c(=O)[nH]2)nc2ccccc21	-13%	-2%	-9%	-1%	22	1%
Cc1cc(NC(=O)CSCC(=O)Nc2cc(C(F)(F)F)ccc2N2CCOCC2)no1	4%	2%	-1%	4%	-14	-17%
CCOc1ccccc1NC(=O)C(=O)Nc1ccc2nc3n(c(=O)c2c1)CCCCC3	18µM*	.	.	.	.	23µM*
CCC(C)[C@H]1CN=C(N)N1CCc1cccc(F)c1 (some centres not stated)	13µM*	0%	6%	.	-20	18µM*
CN(c1ccccc1)S(=O)(=O)c1ccc(Cl)c(C(=O)Nc2ccccc2N2CCOCC2)c1	7.3µM*	0%	-18%	?	18	8.2µM*
COc1ccc(S(=O)(=O)NCCc2nnc3ccc(SCC(=O)Nc4ccccc4C)nn23)cc1	-16%	.	.	.	.	-8%
Cc1ccc(-c2nc3ccc(Cl)cn3c2Nc2ccc3c(c2)OCCO3)o1	16µM*	.	.	.	.	21µM*
CCCCCC(=O)N1C[C@H](O)[C@@H](n2cc(-c3ccc(F)cc3)nn2)C[C@@H]1c1ccc(OC)cc1	?	-17%	-16%	.	?	?
O=C(Nc1nnc([C@H]2C[C@H](O)[C@@H](CO)O2)s1)c1ccc(Oc2ccccc2)cc1	?	-1%	1%	.	0	?
CCOc1ccc(NS(=O)(=O)c2ccc(C(=O)NCC(c3ccc(OC)cc3)N3CCCC3)cc2)cc1 (configuration not stated)	13µM*	-4%	1%	12%	0	?
COc1ccc(NS(=O)(=O)c2ccc(C(=O)N3CCN(c4ccc(F)cc4)CC3)cc2)cc1	4.6µM*	-15%	-16%	?	-25	10µM*
O=C(NCc1ccco1)c1ccc(CS(=O)c2ccccc2Cl)o1 (configuration not stated)	-19%	9%	8%	.	-13	1%
Cc1ccc(S(=O)(=O)CCC(=O)N(CCCN2CCOCC2)c2nc3ccccc3s2)cc1	2.9µM*	-5%	-11%	1%	-72*	2.3µM*
COc1ccc(NC(=O)CSc2nc3ccsc3c(=O)n2CCC(=O)O)c(OC)c1	22%	-3%	1%	18%	31	0%
Cc1nnc(SC(C)C(=O)N2CCc3ccccc32)s1 (configuration not stated)	-2%	8%	3%	16%	0	2%
CNC(=S)N(Cc1ccco1)Cc1cc2cc(OC)c(OC)cc2[nH]c1=O	0%	-10%	-2%	1%	-7	3%
CCc1ccc(NC(=O)c2ccc(CN3CC(=O)N4CCCCC4C3=O)cc2)cc1 (configuration not stated)	21µM*	.	.	.	.	?
N#Cc1cccc(NC(=O)N2CCC3(CC2)CCN(C(=O)c2csnn2)CC3)c1	-21%	.	.	.	.	0%
Cc1oc2c(c1C(=O)Nc1cccc3ccccc13)CCCC2	13µM*	2%	10%	-3%	3	10µM*
